Of roughly 8,800 targets only a part is listed; those with a hit were picked by preference. About 0.5% of all pairs of compound and target were hits. Values without a mark were called inactive.
Key:
Experiment in all cases: log2 fold change, soluble protein after heating vs DMSO (PISA); higher = thermal stabilisation; K562 lysate, 10 uM; active = over 0.2 and 3.5 SD of the protein, either way, in both replicates (recomputed)
lapatinib = compound: CS(=O)(=O)CCNCc1ccc(-c2ccc3ncnc(Nc4ccc(OCc5cccc(F)c5)c(Cl)c4)c3c2)o1 [lapatinib]
Outline: (§1)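 A 30 min treatment with 10 μM compound was applied to crude K562 extract at 1 mg/mL protein in PBS pH 7.4 with 1 mM MgCl2. Heating for 3 min spanned 48°C-58°C, after which aliquots were pooled, adjusted to 0.5% NP-40 at 4°C and spun at 21,000xg for 90 min. TMTpro 16plex LC-MS/MS of the supernatant, with channel sums equalised, gave values recorded as log-two fold change in thermal stability against solvent controls, from duplicates.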

pictilisib = compound: CS(=O)(=O)N1CCN(Cc2cc3nc(-c4cccc5[nH]ncc45)nc(N4CCOCC4)c3s2)CC1 [pictilisib]
Outline: as §1

crizotinib = compound: C[C@@H](Oc1cc(-c2cnn(C3CCNCC3)c2)cnc1N)c1c(Cl)ccc(F)c1Cl [crizotinib]
Outline: as §1

[1] = compound: C[C@H](C1=CC=C(C=C1)C(=O)NC2=C3C=CNC3=NC=C2)N
Outline: as §1

duvelisib = compound: C[C@H](Nc1ncnc2nc[nH]c12)c1cc2cccc(Cl)c2c(=O)n1-c1ccccc1 [duvelisib]
Outline: as §1

gandotinib = compound: Cc1cc(Nc2cc(CN3CCOCC3)c3nc(C)c(Cc4ccc(Cl)cc4F)n3n2)n[nH]1 [gandotinib]
Outline: as §1

tozasertib = compound: Cc1cc(Nc2cc(N3CCN(C)CC3)nc(Sc3ccc(NC(=O)C4CC4)cc3)n2)n[nH]1 [tozasertib]
Outline: as §1

doramapimod = compound: Cc1ccc(-n2nc(C(C)(C)C)cc2NC(=O)Nc2ccc(OCCN3CCOCC3)c3ccccc23)cc1 [doramapimod]
Outline: as §1

bafetinib = compound: Cc1ccc(NC(=O)c2ccc(CN3CC[C@H](N(C)C)C3)c(C(F)(F)F)c2)cc1Nc1nccc(-c2cncnc2)n1 [bafetinib]
Outline: as §1

[2] = compound: Cc1cccc(CC(=O)N2CCc3c2ccc(-c2cn(C)c4ncnc(N)c24)c3F)n1
Outline: as §1

nilotinib = compound: Cc1cn(-c2cc(NC(=O)c3ccc(C)c(Nc4nccc(-c5cccnc5)n4)c3)cc(C(F)(F)F)c2)cn1 [nilotinib]
Outline: as §1

[3] = compound: Cc1nc(Nc2n[nH]c3c2CN(C(=O)N[C@H](CN(C)C)c2ccccc2)C3(C)C)c2sccc2n1
Outline: as §1

dasatinib = compound: Cc1nc(Nc2ncc(C(=O)Nc3c(C)cccc3Cl)s2)cc(N2CCN(CCO)CC2)n1 [dasatinib]
Outline: as §1

[4] = compound: Cc1ncc(-c2ccnc(Nc3ccc(S(C)(=O)=O)cc3)n2)n1C(C)C
Outline: as §1

[5] = compound: Cn1cc(-c2ccc3c(c2)CCN3C(=O)Cc2cccc(C(F)(F)F)c2)c2c(N)ncnc21
Outline: as §1

quisinostat = compound: Cn1cc(CNCC2CCN(c3ncc(C(=O)NO)cn3)CC2)c2ccccc21 [quisinostat]
Outline: as §1

tipifarnib = compound: Cn1cncc1[C@@](N)(c1ccc(Cl)cc1)c1ccc2c(c1)c(-c1cccc(Cl)c1)cc(=O)n2C [tipifarnib]
Outline: as §1

[6] = compound: NC(=O)Nc1cc(-c2cccc(F)c2)sc1C(=O)N[C@H]1CCCNC1
Outline: as §1

[7] = compound: NC(=O)c1cnc(N[C@@H]2CCCC[C@@H]2N)nc1Nc1cccc(-n2nccn2)c1
Outline: as §1

[8] = compound: NC1(c2ccc(-c3nc4ccn5c(=O)[nH]nc5c4cc3-c3ccccc3)cc2)CCC1
Outline: as §1

Chain of UniProt P35250 (P35250 whole entry, looked up): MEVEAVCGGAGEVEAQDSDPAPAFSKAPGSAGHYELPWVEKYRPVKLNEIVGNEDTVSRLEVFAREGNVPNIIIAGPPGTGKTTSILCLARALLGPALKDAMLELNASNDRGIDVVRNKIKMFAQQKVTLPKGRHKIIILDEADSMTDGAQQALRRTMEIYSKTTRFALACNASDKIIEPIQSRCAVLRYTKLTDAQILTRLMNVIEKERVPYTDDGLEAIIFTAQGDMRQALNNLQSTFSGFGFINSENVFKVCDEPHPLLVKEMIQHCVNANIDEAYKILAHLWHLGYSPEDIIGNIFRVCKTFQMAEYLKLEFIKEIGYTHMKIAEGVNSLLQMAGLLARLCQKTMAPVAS
Chain of UniProt P54136 (P54136 whole entry, looked up): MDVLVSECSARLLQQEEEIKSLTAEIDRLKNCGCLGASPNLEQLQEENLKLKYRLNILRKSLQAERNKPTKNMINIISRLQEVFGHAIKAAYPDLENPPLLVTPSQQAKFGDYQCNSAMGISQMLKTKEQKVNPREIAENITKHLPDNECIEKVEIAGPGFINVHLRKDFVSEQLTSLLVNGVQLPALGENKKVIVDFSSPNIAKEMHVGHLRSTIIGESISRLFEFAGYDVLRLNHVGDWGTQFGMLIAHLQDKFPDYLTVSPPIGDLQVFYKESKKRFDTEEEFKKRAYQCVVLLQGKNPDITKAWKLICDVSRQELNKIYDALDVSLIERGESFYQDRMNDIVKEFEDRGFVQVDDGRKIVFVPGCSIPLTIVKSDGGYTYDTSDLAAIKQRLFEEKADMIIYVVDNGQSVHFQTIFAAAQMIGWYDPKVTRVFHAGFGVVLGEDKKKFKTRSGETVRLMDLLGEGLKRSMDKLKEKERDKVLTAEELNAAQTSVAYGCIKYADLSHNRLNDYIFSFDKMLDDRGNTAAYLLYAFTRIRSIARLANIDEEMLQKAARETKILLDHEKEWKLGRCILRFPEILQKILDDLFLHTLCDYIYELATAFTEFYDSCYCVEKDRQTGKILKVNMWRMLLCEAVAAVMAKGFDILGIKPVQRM
Chain of UniProt P28702 (P28702 whole entry, looked up): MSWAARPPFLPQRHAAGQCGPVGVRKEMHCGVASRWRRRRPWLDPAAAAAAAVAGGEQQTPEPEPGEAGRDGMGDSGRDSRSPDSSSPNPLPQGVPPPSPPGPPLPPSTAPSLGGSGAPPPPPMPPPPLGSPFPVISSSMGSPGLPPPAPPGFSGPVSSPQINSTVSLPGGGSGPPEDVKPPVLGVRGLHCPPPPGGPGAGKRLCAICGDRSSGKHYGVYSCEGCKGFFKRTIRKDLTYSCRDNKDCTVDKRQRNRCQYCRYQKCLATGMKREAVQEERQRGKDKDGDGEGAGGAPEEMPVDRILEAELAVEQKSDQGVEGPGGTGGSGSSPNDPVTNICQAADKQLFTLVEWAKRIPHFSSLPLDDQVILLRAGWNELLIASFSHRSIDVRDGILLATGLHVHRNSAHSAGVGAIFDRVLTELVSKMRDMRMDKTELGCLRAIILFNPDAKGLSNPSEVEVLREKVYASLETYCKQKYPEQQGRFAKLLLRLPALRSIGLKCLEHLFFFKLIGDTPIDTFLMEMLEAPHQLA
Chain of UniProt Q92878 (Q92878 whole entry, looked up): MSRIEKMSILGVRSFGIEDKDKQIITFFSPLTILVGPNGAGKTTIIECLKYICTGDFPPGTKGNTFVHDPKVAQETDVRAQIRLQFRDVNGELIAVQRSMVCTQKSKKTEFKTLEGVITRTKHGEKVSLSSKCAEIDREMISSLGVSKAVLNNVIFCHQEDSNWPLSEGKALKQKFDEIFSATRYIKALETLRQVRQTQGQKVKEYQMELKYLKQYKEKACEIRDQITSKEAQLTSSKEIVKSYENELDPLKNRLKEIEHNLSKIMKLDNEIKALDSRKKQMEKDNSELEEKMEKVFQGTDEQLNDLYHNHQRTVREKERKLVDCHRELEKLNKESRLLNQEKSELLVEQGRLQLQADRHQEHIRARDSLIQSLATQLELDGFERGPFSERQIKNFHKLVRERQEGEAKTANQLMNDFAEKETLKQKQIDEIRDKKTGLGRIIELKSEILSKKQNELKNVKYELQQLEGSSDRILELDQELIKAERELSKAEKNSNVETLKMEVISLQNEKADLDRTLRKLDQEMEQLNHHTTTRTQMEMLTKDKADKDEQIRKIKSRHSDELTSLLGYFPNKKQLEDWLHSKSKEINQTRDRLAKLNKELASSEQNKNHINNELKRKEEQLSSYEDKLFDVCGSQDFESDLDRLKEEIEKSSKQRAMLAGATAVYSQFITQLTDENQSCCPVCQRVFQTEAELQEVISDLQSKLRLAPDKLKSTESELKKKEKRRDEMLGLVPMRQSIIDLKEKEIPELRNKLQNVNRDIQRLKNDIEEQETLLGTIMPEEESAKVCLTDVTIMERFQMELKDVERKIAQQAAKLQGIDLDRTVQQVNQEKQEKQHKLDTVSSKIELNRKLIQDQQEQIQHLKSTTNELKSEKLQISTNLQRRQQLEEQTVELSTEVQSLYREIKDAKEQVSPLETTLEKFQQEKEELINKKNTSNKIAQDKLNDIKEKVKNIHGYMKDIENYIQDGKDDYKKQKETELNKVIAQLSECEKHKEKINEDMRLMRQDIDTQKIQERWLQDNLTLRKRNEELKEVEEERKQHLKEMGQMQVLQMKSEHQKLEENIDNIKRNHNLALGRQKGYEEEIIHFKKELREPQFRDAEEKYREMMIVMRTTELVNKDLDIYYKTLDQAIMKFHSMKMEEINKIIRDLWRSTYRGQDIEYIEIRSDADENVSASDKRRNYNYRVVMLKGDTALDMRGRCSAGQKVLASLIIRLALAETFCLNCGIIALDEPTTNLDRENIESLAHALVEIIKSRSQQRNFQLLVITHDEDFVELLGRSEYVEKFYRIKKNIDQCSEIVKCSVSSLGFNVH
Chain of UniProt Q4ADV7 (Q4ADV7 whole entry, looked up): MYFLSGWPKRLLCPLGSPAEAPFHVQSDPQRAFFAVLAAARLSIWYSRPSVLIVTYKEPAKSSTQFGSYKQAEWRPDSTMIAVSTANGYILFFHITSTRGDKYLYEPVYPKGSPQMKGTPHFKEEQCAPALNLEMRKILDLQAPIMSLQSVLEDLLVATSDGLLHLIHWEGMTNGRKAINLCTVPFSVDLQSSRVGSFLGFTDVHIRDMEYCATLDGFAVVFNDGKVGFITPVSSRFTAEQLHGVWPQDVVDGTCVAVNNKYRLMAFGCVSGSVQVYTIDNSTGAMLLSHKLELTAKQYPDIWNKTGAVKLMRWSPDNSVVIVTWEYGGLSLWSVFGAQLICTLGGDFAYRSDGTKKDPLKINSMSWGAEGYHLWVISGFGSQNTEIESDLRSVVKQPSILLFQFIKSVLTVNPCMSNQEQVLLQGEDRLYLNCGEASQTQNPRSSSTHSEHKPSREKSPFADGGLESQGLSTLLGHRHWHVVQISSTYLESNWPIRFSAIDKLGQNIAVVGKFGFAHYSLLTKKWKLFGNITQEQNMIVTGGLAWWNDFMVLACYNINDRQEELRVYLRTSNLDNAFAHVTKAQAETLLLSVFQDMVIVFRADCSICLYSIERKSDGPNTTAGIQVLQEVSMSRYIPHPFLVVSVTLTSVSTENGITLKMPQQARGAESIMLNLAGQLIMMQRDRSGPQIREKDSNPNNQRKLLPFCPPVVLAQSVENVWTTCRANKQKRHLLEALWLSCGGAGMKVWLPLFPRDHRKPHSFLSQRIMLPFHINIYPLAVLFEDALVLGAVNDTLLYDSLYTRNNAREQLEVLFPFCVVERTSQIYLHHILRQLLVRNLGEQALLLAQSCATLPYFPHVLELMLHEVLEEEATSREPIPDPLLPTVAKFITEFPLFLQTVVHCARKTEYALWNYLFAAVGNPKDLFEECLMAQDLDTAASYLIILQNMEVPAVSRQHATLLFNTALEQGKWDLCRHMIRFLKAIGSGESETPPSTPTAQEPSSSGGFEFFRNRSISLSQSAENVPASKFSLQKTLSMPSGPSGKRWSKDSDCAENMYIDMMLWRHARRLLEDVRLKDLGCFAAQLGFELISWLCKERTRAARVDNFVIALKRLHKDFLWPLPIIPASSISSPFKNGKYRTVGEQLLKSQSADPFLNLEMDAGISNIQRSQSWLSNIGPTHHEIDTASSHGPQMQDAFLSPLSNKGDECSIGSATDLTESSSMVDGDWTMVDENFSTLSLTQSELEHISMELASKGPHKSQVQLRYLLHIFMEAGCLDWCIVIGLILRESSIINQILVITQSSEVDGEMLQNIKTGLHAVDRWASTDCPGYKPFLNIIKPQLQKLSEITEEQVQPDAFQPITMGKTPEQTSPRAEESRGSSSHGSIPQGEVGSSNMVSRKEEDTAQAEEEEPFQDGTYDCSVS
Chain of UniProt P47736 (P47736 whole entry, looked up): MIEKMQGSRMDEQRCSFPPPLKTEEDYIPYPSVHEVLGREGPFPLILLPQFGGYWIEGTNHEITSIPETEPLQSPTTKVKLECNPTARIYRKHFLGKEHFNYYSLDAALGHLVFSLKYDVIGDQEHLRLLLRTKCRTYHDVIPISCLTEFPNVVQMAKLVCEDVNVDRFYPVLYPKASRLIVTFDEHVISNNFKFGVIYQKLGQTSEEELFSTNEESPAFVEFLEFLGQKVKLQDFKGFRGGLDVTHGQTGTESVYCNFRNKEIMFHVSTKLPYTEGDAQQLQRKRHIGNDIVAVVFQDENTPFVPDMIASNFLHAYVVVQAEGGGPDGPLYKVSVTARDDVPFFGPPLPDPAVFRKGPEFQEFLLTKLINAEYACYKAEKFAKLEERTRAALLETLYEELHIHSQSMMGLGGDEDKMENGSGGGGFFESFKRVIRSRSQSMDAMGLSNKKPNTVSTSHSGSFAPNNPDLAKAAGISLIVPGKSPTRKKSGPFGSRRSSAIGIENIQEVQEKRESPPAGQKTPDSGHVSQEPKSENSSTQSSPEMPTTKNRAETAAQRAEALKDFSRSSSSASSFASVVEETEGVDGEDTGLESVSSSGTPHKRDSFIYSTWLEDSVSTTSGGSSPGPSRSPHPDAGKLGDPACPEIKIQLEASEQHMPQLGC

Target | log2 fold change (lapatinib) | log2 fold change (pictilisib) | log2 fold change (crizotinib) | log2 fold change [1] | log2 fold change (duvelisib) | log2 fold change (gandotinib) | log2 fold change (tozasertib) | log2 fold change (doramapimod) | log2 fold change (bafetinib) | log2 fold change [2] | log2 fold change (nilotinib) | log2 fold change [3] | log2 fold change (dasatinib) | log2 fold change [4] | log2 fold change [5] | log2 fold change (quisinostat) | log2 fold change (tipifarnib) | log2 fold change [6] | log2 fold change [7] | log2 fold change [8]
RFC2 (UniProt P35250) | -0.004 | 0.015 | -0.046 | -0.025 | 0.025 | -0.007 | 0.005 | 0.042 | -0.074 | 0.041 | 0.005 | -0.018 | -0.027 | -0.012 | 0.062 | -0.04 | -0.014 | 0.036 | 0.014 | -0.05
SAR1B (UniProt Q9Y6B6) | 0.122 | 0.036 | -0.056 | -0.031 | 0.004 | 0.44 (active) | -0.005 | 0.578 (active) | -0.079 | 0.08 | 0.202 | 0.101 | 0.047 | -0.013 | -0.038 | 0.028 | -0.217 | -0.02 | -0.092 | -0.016
RAD50 isoform 2 (UniProt Q92878) | -0.012 | -0.001 | -0.025 | 0.007 | -0.019 | -0.07 | 0.011 | -0.003 | -0.004 | 0.006 | -0.004 | 0.016 | -0.042 | -0.003 | 0.026 | -0.031 | -0.02 | 0.016 | 0.005 | 0.001
RPL27 (UniProt P61353) | -0.04 | 0.008 | 0.013 | 0.411 (active) | 0.012 | -0.098 | 0.01 | -0.034 | -0.033 | -0.118 | 0.022 | -0.029 | -0.049 | 0.01 | 0 | 0.054 | -0.01 | -0.017 | -0.023 | 0.012
RPS26P11 (UniProt Q5JNZ5) | 0.024 | -0.008 | -0.085 | -0.484 (active) | 0.076 | 0.147 | -0.055 | 0.021 | -0.072 | 0.24 (active) | 0.026 | 0.027 | -0.017 | 0.044 | 0.02 | -0.151 | 0.004 | -0.036 | 0 | -0.004
RAD51C (UniProt O43502) | -0.042 | -0.023 | -0.074 | -0.006 | 0.022 | 0.065 | -0.089 | 0.074 | -0.119 | -0.044 | 0.013 | 0.021 | -0.014 | 0.009 | -0.019 | 0.036 | 0.03 | 0.051 | 0.042 | -0.021
RABL3 (UniProt Q5HYI8) | 0.036 | -0.028 | -0.102 | -0.017 | 0.198 | -0.097 | -0.003 | 0.085 | -0.05 | 0.031 | 0.049 | -0.03 | -0.077 | -0.051 | 0.01 | -0.056 | 0.08 | 0.084 | -0.003 | 0.267
RPL28 (UniProt P46779) | 0.01 | 0.047 | 0.043 | 0.234 | 0.018 | -0.098 | -0.018 | -0.046 | 0.056 | -0.059 | -0.018 | -0.011 | 0.009 | -0.015 | -0.005 | 0.08 | 0.002 | -0.028 | -0.011 | -0.023
RAC2 (UniProt P15153) | -0.057 | 0.016 | -0.018 | -0.05 | -0.026 | -0.025 | -0.062 | -0.014 | -0.042 | 0.031 | -0.025 | -0.076 | -0.068 | 0.015 | -0.093 | 0.021 | 0 | 0.001 | 0.04 | 0.017
RAP1GAP isoform 4 (UniProt P47736) | -0.019 | -0.018 | -0.044 | 0.044 | -0.032 | -0.044 | -0.009 | -0.001 | -0.069 | 0.007 | -0.002 | -0.015 | 0 | 0.017 | 0.028 | -0.046 | -0.013 | 0.029 | -0.021 | -0.034
SBF1 isoform 4 (UniProt O95248) | -0.029 | -0.075 | 0.088 | 0.07 | -0.039 | -0.066 | 0 | -0.004 | -0.061 | 0.006 | -0.018 | -0.041 | 0.092 | -0.046 | 0.047 | -0.103 | 0.162 | 0.12 | 0.039 | 0.091
REEP6 (UniProt Q96HR9) | 0.066 | 0.047 | -0.04 | -0.269 | -0.006 | 0.056 | 0.097 | 0.052 | -0.031 | 0.078 | 0.058 | 0.1 | 0.204 | 0.041 | 0.009 | -0.072 | 0.001 | -0.03 | 0.155 | -0.023
RIC1 (UniProt Q4ADV7) | 0.016 | -0.02 | -0.06 | -0.032 | -0.048 | -0.092 | 0.01 | 0.026 | 0.3 (active) | 0.108 | -0.069 | 0.033 | 0.001 | 0.086 | 0.008 | -0.169 | 0.085 | 0.097 | -0.085 | 0.002
RXRB isoform 3 (UniProt P28702) | 0.085 | -0.096 | -0.011 | 0.046 | -0.051 | -0.074 | 0.006 | -0.091 | -0.11 | 0.023 | 0.01 | -0.038 | -0.018 | 0.001 | 0.095 | -0.038 | -0.052 | 0.032 | -0.031 | -0.199
RPL36AL (UniProt Q969Q0) | 0.05 | 0.031 | 0.216 | 0.01 | -0.033 | -0.038 | 0.047 | -0.131 | 0.137 | 0.003 | 0.034 | 0.038 | 0.094 | 0.055 | 0.04 | 0.329 (active) | 0.058 | 0.01 | -0.026 | -0.009
RARS (UniProt P54136) | 0.003 | 0.019 | -0.047 | 0.039 | -0.018 | -0.078 | 0.019 | 0.042 | -0.029 | 0.041 | 0.004 | 0 | -0.074 | -0.017 | 0.038 | -0.017 | 0.006 | 0.049 | 0.015 | -0.023

Source: the supplement of paper PMC10849652
